Whole data set: some 18,000 sequences, median “log2 normalized intensity” near 0.36, cut for the highest 2% near 7.3. What follows is part of a selection rich in the highest values, with near analogues and random picks from the rest.
What follows are sequences tested against T1, HNF4alpha8 (COS-7 nuclear extract) (Homo sapiens, UniProt P41235-5 1-452) (assay: protein-binding microarray; COS-7 nuclear extract on double-stranded Agilent 4x180k PBM; binding buffer, salt, pH and temperature not given in the material; high values mean tight binding). Settings: chain copies: 2; label: 3' end of strand 1 on the slide; dsDNA, one strand shown.
T1 sequence: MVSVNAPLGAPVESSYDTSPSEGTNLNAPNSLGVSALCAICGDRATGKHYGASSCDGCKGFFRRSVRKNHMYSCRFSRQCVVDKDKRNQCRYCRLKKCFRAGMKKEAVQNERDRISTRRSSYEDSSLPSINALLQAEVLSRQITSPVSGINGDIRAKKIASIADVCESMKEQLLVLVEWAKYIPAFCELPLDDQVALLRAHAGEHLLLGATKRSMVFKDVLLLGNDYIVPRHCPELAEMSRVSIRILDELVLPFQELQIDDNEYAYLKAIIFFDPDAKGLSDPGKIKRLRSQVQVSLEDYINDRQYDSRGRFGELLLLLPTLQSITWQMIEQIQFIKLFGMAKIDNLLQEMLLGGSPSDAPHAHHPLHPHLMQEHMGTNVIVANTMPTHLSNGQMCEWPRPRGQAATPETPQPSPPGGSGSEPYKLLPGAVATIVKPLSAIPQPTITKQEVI
Procedure, shortened: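 Binding signal is the background-corrected, normalized gProcessedSignal calculated by Agilent software. It was measured by applying nuclear extracts of COS-7 cells transiently transfected with a human HNF4α isoform expression vector to a custom Agilent SurePrint G3 4x180k array of ~44,000 double-stranded ~60-nt test sequences in quadruplicate, then imaging bound HNF4α on an Agilent G2565CA scanner at 2-µm resolution.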

| Sequence | binding signal [log2 normalized intensity] |
| --- | --- |
| GTGAGGGAGGAGACTTTGACCTCTGCTAGGGCCTAGGGAGATTAGAGTATCGGTCGA | 6.12 |
| CTGATGCCCTTTGGATTTAGGCAGTTTTTGGCCTAGGGAGATTAGAGTATCGGTCGA | 2.92 |
| CACTATCACCAGGATGGGCCATGACCTTTAGCCTAGGGAGATTAGAGTATCGGTCGA | 4.97 |
| TTACTGGGGCCCATTGTATGAGGGTGAAGTGCCTAGGGAGATTAGAGTATCGGTCGA | 0.972 |
| GGAAAGAACAGGTCAAAGGTCAGTTTCTTTGCCTAGGGAGATTAGAGTATCGGTCGA | 7.69 |
| ACTTCTGTCTCCAGAAATCAACCTTTGATCGCCTAGGGAGATTAGAGTATCGGTCGA | 8.8 |
| TCTGTCTGAGACCACTTAAGCCTGGAATTCGCCTAGGGAGATTAGAGTATCGGTCGA | -0.0786 |
| ATCTTTGACCTGGAGCATGACCCTTTGCAGGCCTAGGGAGATTAGAGTATCGGTCGA | 3.64 |
| CTTTCATCTTTGCGGTGAGCATTTGTTTAGGCCTAGGGAGATTAGAGTATCGGTCGA | 0.99 |
| GCATGACCTCAACTCTCAGTTTGGCTCTTAGCCTAGGGAGATTAGAGTATCGGTCGA | 0.116 |
| GAAGCTGGTAGCATGGCTCAGTCCAAGTCCGCCTAGGGAGATTAGAGTATCGGTCGA | 0.896 |
| TTTTAAGGTCTGGCATTCTTTTTGACCTTTGCCTAGGGAGATTAGAGTATCGGTCGA | 8.23 |
| TGAATCCTCTTTGAGTCTGGTGTTCTCTTGGCCTAGGGAGATTAGAGTATCGGTCGA | 1.65 |
| TGGGGTATCAGGTGGTGATGGTGGGAGGGAGCCTAGGGAGATTAGAGTATCGGTCGA | -0.797 |
| GGACTTTGGCCTTACTTGGCCTGTTTGCTGGCCTAGGGAGATTAGAGTATCGGTCGA | 5.89 |
| GGAGTGACCCTGGGAGCAAAGGTCAAGAGTGCCTAGGGAGATTAGAGTATCGGTCGA | 7.55 |
| AGTGAGCCAAGGTACCCTGGCTTGTAATTCGCCTAGGGAGATTAGAGTATCGGTCGA | -0.844 |
| GGGTCATGGAGCTGGAGGGCAAAGGTCAGAGCCTAGGGAGATTAGAGTATCGGTCGA | 8.54 |
| CTGCAGATTGACTCAGGCATTCTGACCTTTGCCTAGGGAGATTAGAGTATCGGTCGA | 7.32 |
| AGGGATTCCTGAAGATCGCAGACTTTGGACGCCTAGGGAGATTAGAGTATCGGTCGA | 6.44 |
| TCACCATATCCCTGAGAGGCCAGTTTGACCGCCTAGGGAGATTAGAGTATCGGTCGA | 3.28 |
| TTGACCTTTATACCTGTACGTTACTCTGTAGCCTAGGGAGATTAGAGTATCGGTCGA | 4.37 |
| AAGGGTCAAGGGTCATTTGTTTTTACAGACGCCTAGGGAGATTAGAGTATCGGTCGA | 6.77 |

| Sequence | binding signal [log2 normalized intensity] |
| --- | --- |
| GGGCCATGACCTTTACCCCCATTTGGTAATGCCTAGGGAGATTAGAGTATCGGTCGA | 7.13 |
| AAGGGTCAATGTGATCAGGTGTGGGCATTAGCCTAGGGAGATTAGAGTATCGGTCGA | 1.3 |
| GCCTGTCACCCAACCTCACCTAACCACATTGCCTAGGGAGATTAGAGTATCGGTCGA | 1.21 |
| AGGGACTTTGATCTTCTTACCCCTTTGCTGGCCTAGGGAGATTAGAGTATCGGTCGA | 3.3 |
| TGCAGCCCTGCCACTCTTTTTTAGACTTTGGCCTAGGGAGATTAGAGTATCGGTCGA | 4.39 |
| CTTGACCTTTGATCCAGGCTCAGTGGGCGTGCCTAGGGAGATTAGAGTATCGGTCGA | 5.72 |
| GAGAGTTCCCTTGGAATGCCAGATGACCTTGCCTAGGGAGATTAGAGTATCGGTCGA | 4.6 |
| GTGTGTGGCCTGCACAGTTGCACAATGTCAGCCTAGGGAGATTAGAGTATCGGTCGA | 0.815 |
| ACATCTTGATTTAGCCCAGTGAGACCCATTGCCTAGGGAGATTAGAGTATCGGTCGA | 0.922 |
| CCCTGAGTAGTTCTTCTGGTTAGTTTTTCAGCCTAGGGAGATTAGAGTATCGGTCGA | 1.66 |
| GAGGCTGAAGTGAAGTTACAAAGGTCACACGCCTAGGGAGATTAGAGTATCGGTCGA | 6.46 |
| AAGATCTGTGAAAGAAAAGTACTTTAGTGTGCCTAGGGAGATTAGAGTATCGGTCGA | 0.992 |
| GCCAAAGGTCAGAGTTGAACCCTTGGGGCTGCCTAGGGAGATTAGAGTATCGGTCGA | 4.38 |
| TCCTGCCTTGGAGAAGTGAACTTTGCCCTCGCCTAGGGAGATTAGAGTATCGGTCGA | 10.7 |
| ACCAGCAATTTTCAGGGTTAAAAGTTCTGCGCCTAGGGAGATTAGAGTATCGGTCGA | 1.05 |
| TAAGGAGCTGAGTCATAGTGGACTTTGCCTGCCTAGGGAGATTAGAGTATCGGTCGA | 7.86 |
| AAAGGCTGTCACACTTGCCCTTTGCCCTCAGCCTAGGGAGATTAGAGTATCGGTCGA | 8.84 |
| AAAGCTGGCTGGCGGCTAGTGTACAGGTGAGCCTAGGGAGATTAGAGTATCGGTCGA | 0.565 |
| AGGAGATGTGGTGGACTTTAACGACCTTTGGCCTAGGGAGATTAGAGTATCGGTCGA | 5.28 |
| AGCCCTTATATCCACATGGGTCCAAAGTTCGCCTAGGGAGATTAGAGTATCGGTCGA | 9.47 |
| GAAGGAGAGTGACCTCTGCTTGAAGGCATTGCCTAGGGAGATTAGAGTATCGGTCGA | 1.78 |
| GTGCTCCTCCCCATCTCAGCCTCTCAGGTCGCCTAGGGAGATTAGAGTATCGGTCGA | 1.84 |
| GAATCTACAGAATTCTCATGGAGGACTTTGGCCTAGGGAGATTAGAGTATCGGTCGA | 3.31 |

| Sequence | binding signal [log2 normalized intensity] |
| --- | --- |
| AGCAGCCTCAGTGGCTCACAAATGGAGTTTGCCTAGGGAGATTAGAGTATCGGTCGA | 1.92 |
| GAAGGAGCACCAATGACCTTTGACCCTTCTGCCTAGGGAGATTAGAGTATCGGTCGA | 11.2 |
| ACATGACCTTTGTCCGTTCCTGCCTGGAGCGCCTAGGGAGATTAGAGTATCGGTCGA | 5.37 |
| ATGGTTAAGGTGAAAGTCCGACTTTTAAGAGCCTAGGGAGATTAGAGTATCGGTCGA | 4.06 |
| GGCAGTCGTGATAGTGACCACCTGGTGGACGCCTAGGGAGATTAGAGTATCGGTCGA | 1.42 |
| AAACGCTGAAGTCTCAAAGTTCACCACTTTGCCTAGGGAGATTAGAGTATCGGTCGA | 3.3 |
| TTATGCAGACCTTTGCCCTTTGTTTACATAGCCTAGGGAGATTAGAGTATCGGTCGA | 5.95 |
| AAACAATGACCTCTGCACCCTTCCCTGAGTGCCTAGGGAGATTAGAGTATCGGTCGA | 4.47 |
| GGGGGTTTGCAACCTTTGATAACCTACAACGCCTAGGGAGATTAGAGTATCGGTCGA | 1.37 |
| CCTGTCTGACAGGATGAATTTATTGCCCTCGCCTAGGGAGATTAGAGTATCGGTCGA | 3.21 |
| AAAGTCCATATTCTTTGTTTGGATGCCAAAGCCTAGGGAGATTAGAGTATCGGTCGA | 2.25 |
| GACTTTGAACTTCATGTGTGGTGCAGATTCGCCTAGGGAGATTAGAGTATCGGTCGA | 2.1 |
| ACAGGGAAAGTATGGGTCAGCCCTGCCATCGCCTAGGGAGATTAGAGTATCGGTCGA | -0.943 |
| CCTTTTATTTTCTTATCTGCCTAGGCATTTGCCTAGGGAGATTAGAGTATCGGTCGA | 1.58 |
| GCTAGGTGGCGGGCTGGCTCAGGACAGGTGGCCTAGGGAGATTAGAGTATCGGTCGA | -0.886 |
| GTCAGATGACAGAATTGGTCCTGGAACTCAGCCTAGGGAGATTAGAGTATCGGTCGA | 0.192 |
| GTTACCTTGGGGTCAAAGTACATCCCCTAAGCCTAGGGAGATTAGAGTATCGGTCGA | 7.38 |
| GCTCTCCGTGGACTTTGCCCCCTACAGTTTGCCTAGGGAGATTAGAGTATCGGTCGA | 10.5 |
| GGGAAGCTGTGTGAAGTGACTTGCCCTGTTGCCTAGGGAGATTAGAGTATCGGTCGA | 2.3 |
| GAGATAAGTCACCTTATCAAGTCCGAACTCGCCTAGGGAGATTAGAGTATCGGTCGA | 1.35 |
| GCTAAGAGACAGCTCCACAGCTGGACTTTGGCCTAGGGAGATTAGAGTATCGGTCGA | 5.9 |
| CAGCAACACTCTACTACTTGACCTTTGAAAGCCTAGGGAGATTAGAGTATCGGTCGA | 6.62 |
| AGACTGGTTTGCACAGGTTACACAGTATGTGCCTAGGGAGATTAGAGTATCGGTCGA | -0.754 |

| Sequence | binding signal [log2 normalized intensity] |
| --- | --- |
| TGGGTGGGGGAAGTGTGGTCAAGGGTCAGTGCCTAGGGAGATTAGAGTATCGGTCGA | 4.76 |
| CATGAAGCTTCCCCTTTAACCAATATTAGCGCCTAGGGAGATTAGAGTATCGGTCGA | 0.107 |
| ATCTAGGTGAGGGATGAGGACTTTGATCAGGCCTAGGGAGATTAGAGTATCGGTCGA | 6.79 |
| AAGGTCAGCAAGCCTGGAGTTCTGATGTTCGCCTAGGGAGATTAGAGTATCGGTCGA | 0.91 |
| GAATGACTTTGGGGAAATGACCTTTGTCCAGCCTAGGGAGATTAGAGTATCGGTCGA | 9.48 |
| GATAAGCGTATTTCAACCTTTGATCTATAAGCCTAGGGAGATTAGAGTATCGGTCGA | 6.82 |
| CCCACCCCCACGCCCCCCAGCGGAAGTCCAGCCTAGGGAGATTAGAGTATCGGTCGA | 6.82 |
| CAGTTTGACCTTTGCATTCTTACCCAAGCCGCCTAGGGAGATTAGAGTATCGGTCGA | 5.1 |
| TTGGCTCTTATGTCCCTCCTGACCTTTGGAGCCTAGGGAGATTAGAGTATCGGTCGA | 9.16 |
| GTTTCTCAAGTGATCGAAGGTCAACTTATCGCCTAGGGAGATTAGAGTATCGGTCGA | 4.63 |
| GAGTTATCTTCCTCCCCCCTTGGCTACATGGCCTAGGGAGATTAGAGTATCGGTCGA | 4.15 |
| GAACTCTGACCTTTGCCCCCAGCCTCTCACGCCTAGGGAGATTAGAGTATCGGTCGA | 9.22 |
| GTGCTGGTACATAGCAGGGGTTAGGTAAACGCCTAGGGAGATTAGAGTATCGGTCGA | -0.36 |
| AATTGACCTTTGATCACTCATGGGCAAGATGCCTAGGGAGATTAGAGTATCGGTCGA | 6.41 |
| CTTTGGAACCTGCCCTCTGTCCCATGGTGTGCCTAGGGAGATTAGAGTATCGGTCGA | 2.85 |
| CTGCTTTTGGAATTTGACCTCATTTGCTCCGCCTAGGGAGATTAGAGTATCGGTCGA | 6.52 |
| CACAGCTGGACTTTGGCTGCAAAATTTGAAGCCTAGGGAGATTAGAGTATCGGTCGA | 3.88 |
| CAGTTTGGACTTTGATCCTGATGACTGCAGGCCTAGGGAGATTAGAGTATCGGTCGA | 8.17 |
| TGGGAGCAAAGGTCAAGAGTTTTAAAGTATGCCTAGGGAGATTAGAGTATCGGTCGA | 5.47 |
| TGCTAGAGTACTTGGACTTTAACCTTTAGAGCCTAGGGAGATTAGAGTATCGGTCGA | 9.71 |
| AGCAAACACAAACTATGACCTTTGAAACTTGCCTAGGGAGATTAGAGTATCGGTCGA | 7.82 |
| ATATGAAAGAGCCATGGACTGCTGACCTTTGCCTAGGGAGATTAGAGTATCGGTCGA | 7.13 |
